Results on 25 compounds are retold here after PubChem BioAssay (Tox21).

“And” between values parts separate entries of the source, which are not always exact repeats. Equal values may be shown once. Records with an inconclusive call do not appear. The source made the active and inactive calls. Unless noted, calls come from the whole dose curve; as a rule, active = well fitted curve in the direction sought with a large enough effect in the repeat runs; inconclusive = weak or mixed curves; inactive = no such curve, though single readings can be large; an effect the other way counts as inactive or inconclusive.

Assay [1] in a line: qHTS assay for small molecule agonists of the p53 signaling pathway (AID 651631; calls by dose curve; note: nearly all actives have a fitted effect of over 15% in size; note: potency is the fitted concentration of half-maximal effect). In outline: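 Testing took place in human colorectal HCT-116 cells with stable p53RE-driven beta-lactamase. After 16 h of compound exposure at 37 °C, a FRET substrate was added and fluorescence recorded 2 h later.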
Assay [2] in a line: qHTS assay for small molecules that induce genotoxicity in human embryonic kidney cells expressing luciferase-tagged ATAD5 (AID 651632). Note: nearly all actives have a fitted effect of over 15% in size. In outline: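 A rise in luciferase signal from ATAD5-tagged HEK293T cells marks genetic stress. Cells were exposed to compounds for 16 hr at 37C, 5% CO2, then luciferase was quantified after a 30 min room-temperature incubation with Amplite.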

Assay [3] can be described thus: qHTS assay for small molecule agonists of the p53 signaling pathway - cell viability (AID 651633; calls by dose curve; note: nearly all actives have a fitted effect of over 30% in size; note: potency is the fitted concentration of half-maximal effect). In outline:
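p53RE-bla cells were treated with compound for 16 hours at 37 C. Cytotoxicity was then measured as CellTiter-Glo luminescence after 30 min at room temperature.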
(In qHTS, concentration-response curves come from the screen itself.)

The nature of assay [4]: qHTS assay for small molecules that induce genotoxicity in human embryonic kidney cells expressing luciferase-tagged ATAD5 - cell viability (AID 651634; calls by dose curve; note: nearly all actives have a fitted effect of over 25% in size; note: potency is the fitted concentration of half-maximal effect). The procedure, abridged: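 Cytotoxicity counter-readout: after 15.5 hr compound treatment at 37C, live-cell protease activity in ATAD5-luciferase HEK293T cells measured by CellTiter-Fluor fluorescence, 30 min development at 37C.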

The nature of assay [5]: qHTS assay for small molecule disruptors of the mitochondrial membrane potential - cell viability (AID 720634; calls by dose curve;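 note: human HepG2 liver cancer cells; series mostly up to about 83 µM; nearly all actives have a fitted effect of over 20% in size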). The procedure, abridged:
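Cytotoxicity was quantified from ATP content by CellTiter-Glo luminescence in the same wells as the MMP dye read-out. HepG2 (2,000 cells/well) were plated overnight and exposed to compounds for 1 hr at 37 C.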

Assay [6] is described as follows: qHTS assay to test for compound auto fluorescence at 590 nm (red) in HepG2 cells (AID 720674). The procedure, abridged:
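HepG2 cells, 2,000 per well in MEM with 10% FBS, attached overnight at 37 C, then got 23 nL compound or DMSO. After 1 hr at 37 C, 5% CO2, red fluorescence was read at 540/590 nm against Rose Bengal sodium as reference.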

The nature of assay [7]: qHTS assay to test for compound auto fluorescence at 535 nm (green) in HepG2 cells (AID 720675).
The nature of assay [8]: qHTS assay to test for compound auto fluorescence at 460 nm (blue) in HEK293 cells (AID 720678). The procedure, abridged:
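HEK293, 2,000 cells/well, 10% dialyzed FBS; attach 4-5 hr 37C; pin compound or DMSO; o/n 37C/5% CO2; fluorescence 405/460 nm; triamterene-equivalent units.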

The nature of assay [9]: qHTS assay for small molecule disruptors of the mitochondrial membrane potential (AID 720635). Note: potency is the fitted concentration of half-maximal effect. The procedure, abridged: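 HepG2 cells exposed to compound 1 hr at 37C, then Mito-MPS dye 30 min. Ratio read of aggregate (540/590 nm) versus monomer (490/535 nm) fluorescence.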
The nature of assay [10]: qHTS assay to test for compound auto fluorescence at 590 nm (red) in HEK293 cells (AID 720679). The procedure, abridged: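 Intensity at 540nm excitation and 590nm emission is reported as Rose Bengal sodium-equivalent autofluorescence. Measurements followed overnight exposure (37C, 5% CO2) of HEK293 cells, 2,000 per well, to 23 nL compound.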

Consider `C/C=C(C)/C=C/C=C(C)C`, for which the Potency result in assay [1], in assay [2], in assay [3], in assay [4], in assay [5] and in assay [8] was “inactive” each time. The call in [6] and in assay [7] was inactive.

For the compound `c1ccc2ccccc2c1`, the Potency result in assay [1], in assay [2], in assay [3], in [4], in [5] and in assay [9] was “inactive” in each case. Also, the Potency result in [8] was “inactive”. Further, the outcome in assay [6] and in [7] was inactive.

In the case of `c1ccc2[nH]cnc2c1`, the Potency result in [1], in [2], in assay [3], in [4], in assay [5] and in [9] was “inactive” each time. Moreover, in assay [8], the Potency result is “inactive”. Further, the call in assay [6] and in [7] was inactive.

As to `O=C(c1cc(O)c(O)c(O)c1)c1ccc(O)c(O)c1O`, the Potency in assay [1] was 54.3 µM (active); in [3], 54.3 µM (active); in [4] it was 54.3 µM (active) and 54.5 µM (active). Moreover, the Potency entry in assay [2], in assay [5] and in assay [8] was “inactive” in each case. The result in assay [6], in assay [7] and in [10] was inactive.

Take `COC(=O)c1ccccc1O`: the Potency result in [1], in assay [2], in assay [3], in [4] and in [5] was “inactive” each time. Also, the call in assay [6] and in assay [7] was inactive.

Consider `Cn1c([N+](=O)[O-])cnc1COC(N)=O`, for which the Potency entry in assay [1], in assay [2], in assay [3], in assay [4], in assay [5] and in assay [9] was “inactive” in each case. Also, the Potency entry in [8] is “inactive”. Besides, the result in assay [6], in assay [7] and in assay [10] was inactive.

Turning to `CC(C)(C)C1CCC(O)CC1` (stereo not drawn), the Potency result in [1], in [2], in assay [3], in assay [4], in [5] and in assay [9] was “inactive” throughout. Besides, the result in [6], in assay [7] and in [10] was inactive.

Take `CCCCC(CC)COC(=O)/C=C\C(=O)OCC(CC)CCCC` (stereo not drawn): the Potency result in assay [1], in assay [2], in assay [3], in assay [4], in assay [5] and in [8] was “inactive” throughout. In addition, the outcome in assay [6] and in assay [7] was inactive.

With `CCOC(=O)[C@H](CCc1ccccc1)N[C@@H](C)C(=O)N1Cc2ccccc2C[C@H]1C(=O)O`, the Potency result in assay [1], in assay [2], in [3], in [4], in [5] and in assay [9] was “inactive” each time. In addition, the call in assay [6], in assay [7] and in [10] was inactive.

As to `Cc1cc(=O)[nH]c(C(C)C)n1`, the Potency result in assay [1], in assay [2], in assay [3], in [4], in assay [5] and in assay [9] was “inactive” throughout. In addition, the Potency entry in [8] is “inactive”. The call in assay [6], in assay [7] and in assay [10] was inactive.

In the case of `C[C@@H]1O[C@@H](OC[C@H]2O[C@@H](Oc3c(-c4ccc(O)c(O)c4)oc4cc(O)cc(O)c4c3=O)[C@H](O)[C@@H](O)[C@@H]2O)[C@H](O)[C@H](O)[C@H]1O`, the Potency result in [1], in assay [2], in [3], in [4], in [5] and in [9] was “inactive” each time. In addition, in assay [8], the Potency entry was “inactive”. Moreover, the compound was called inactive in [6], in assay [7] and in [10].

As for `O=[N+]([O-])c1cccc(Cl)c1`, the Potency entry in [1], in [2], in [3], in [4], in [5] and in assay [8] was “inactive” each time. Moreover, the call in assay [6], in assay [7] and in assay [10] was inactive.

As to `CCCCCCOC(C)=O`, the Potency result in assay [1], in [2], in [3], in assay [4], in assay [5] and in assay [8] was “inactive” in each case. In addition, the outcome in assay [6], in [7] and in [10] was inactive.

For `CN(C)c1ccc(C(=N)c2ccc(N(C)C)cc2)cc1`, the Potency in assay [1] is 4.28 µM (active) and 5.88 µM (active); in [4], 48 µM (active) and 46.7 µM (active); in assay [9], 27 µM (active) and 46.7 µM (active). Further, the Potency entry in assay [2], in assay [3], in assay [5] and in assay [8] was “inactive” in each case. Moreover, the outcome in assay [6], in assay [7] and in assay [10] was inactive.

With `NS(=O)(=O)c1cc2c(cc1Cl)NC=NS2(=O)=O`, the Potency result in assay [1], in [2], in assay [3], in assay [4], in assay [5] and in assay [8] was “inactive” each time. Also, the result in [6], in [7] and in assay [10] was inactive.

On to `C[C@@H](O)[C@H]1C(=O)N2C(C(=O)O)=C(S[C@@H]3CN[C@H](C(=O)N(C)C)C3)[C@H](C)[C@H]12`, for which the Potency entry in assay [1], in assay [2], in assay [3], in [4], in assay [5] and in assay [8] was “inactive” throughout. In addition, the compound was called inactive in assay [6], in assay [7] and in [10].

In the case of `C=C(C#N)C(=O)OCC`, the Potency result in [1], in assay [2], in [3], in assay [4], in [5] and in assay [8] was “inactive” each time. For the same compound, the outcome in [6], in assay [7] and in assay [10] was inactive.

As to `Nc1cc(-c2ccncc2)c[nH]c1=O`, the Potency result in assay [1], in assay [2], in assay [3], in assay [4], in [5] and in assay [9] was “inactive” in each case. Besides, in [8], the Potency entry is “inactive”. For the same compound, the compound was called inactive in assay [6] and in [7].

On to `COC(=O)c1ccc(C(=O)OC)cc1`, for which the Potency entry in assay [1], in assay [2], in [3], in assay [4], in assay [5] and in assay [9] was “inactive” each time. Also, the Potency result in [8] was “inactive”. Besides, the compound was called inactive in [6], in assay [7] and in assay [10].

Take `CCCCC(CC)COC(=O)CCCCCCCC(=O)OCC(CC)CCCC` (stereo not drawn): the Potency result in assay [1], in assay [2], in assay [3], in assay [4] and in [5] was “inactive” in each case. In addition, the result in [6] and in assay [7] was inactive.

As to `CCCCCCCCC`, the Potency entry in assay [1], in assay [2], in assay [3], in [4], in [5] and in [9] was “inactive” throughout. In addition, in [8], the Potency result was “inactive”. The compound was called inactive in assay [6] and in [7].

Regarding `CC(C)Cc1ccccc1`, the Potency result in assay [1], in assay [2], in assay [3], in assay [4], in assay [5] and in assay [8] was “inactive” each time. In addition, the compound was classed as inactive in assay [6] and in [7].

With `OCCOCCOCCOCCO`, the Potency entry in [1], in [2], in [3], in assay [4], in assay [5] and in assay [9] was “inactive” throughout. The Potency result in [8] was “inactive”. Also, the result in assay [6] and in assay [7] was inactive.

With `CC[Si](OC(C)=O)(OC(C)=O)OC(C)=O`, the Potency entry in assay [1], in [2], in assay [3], in assay [4], in [5] and in assay [9] was “inactive” each time. For the same compound, the Potency entry in [8] was “inactive”. Besides, the outcome in [6] and in [7] was inactive.

Turning to `NC(=O)/N=N/C(N)=O`, the Potency result in assay [1], in assay [2], in assay [3], in assay [4], in [5] and in assay [8] was “inactive” throughout. In addition, the outcome in [6], in assay [7] and in [10] was inactive.
